Laboratory results as given in PubChem BioAssay AID588719 (Southern Research Specialized Biocontainment Screening …, 2011).
Screen size: about 1,500 compounds; about 920 (61%) were called active. No rule for the calls is given here. So high a share suggests a set chosen from earlier hits. The list shows a part of the results. Results with a measured potency or affinity are listed apart.

Assay: Vero 76 cell cytotoxicity, dose response, cytotoxicity control for VEEV inhibitor project (AID 588719)
Conditions: Vero 76 cells viability, cytotoxicity counter-screen; series mostly up to 25 µM

Compound | outcome
Cc1cc(NC(=O)c2ccc3nccnc3c2)ccc1Br | inactive
C[C@@H]1CCCCO[C@H](CN(C)C(=O)NC2CCCCC2)[C@@H](C)CN([C@H](C)CO)C(=O)c2cc(NC(=O)c3ccccc3)ccc2O1 | inactive
COc1cccc(CNC(=O)c2cc3oc4ccccc4c3n2C)c1OC | inactive
CCC1(c2ccccc2)NC(=S)N(c2ccc(C)cc2)N1 (centres undefined) | inactive
O=C(COC(=O)CCC(=O)c1ccc(F)cc1)NCc1ccccc1Cl | inactive
O=C(Nc1ccc(C(=O)OC[C@@H]2CCCN3CCCC[C@H]23)cc1)c1cccc(Br)c1 | inactive
CCCCC(=O)NC(c1ccc(Cl)cc1Cl)c1ccc2cccnc2c1O (centres undefined) | inactive
CCC(=O)OC1CCC2C3CCC4CC(=O)C=CC4(C)C3CCC12C (centres undefined) | inactive
CNCCNC[C@H](Cc1cccc2ccccc12)NCCc1ccccc1 | inactive
Cc1cccc2sc(N(CCCN(C)C)C(=O)c3ccco3)nc12 | inactive
CCOC(=O)c1c(C)oc2ccc(OCc3cc(C(=O)OC)oc3C)cc12 | inactive
C=C(C)COc1ccc(-c2nc(N)ncc2-c2ccc(Br)cc2)c(O)c1 | inactive
C=CCC1(CCCCC)C(=O)NC(=S)NC1=O | inactive
Oc1c(C(Nc2nc3ccccc3s2)c2ccco2)ccc2cccnc12 (centres undefined) | inactive
O=CC1=C(c2ccccc2)Oc2ccccc2O1 | inactive
Cc1ccc(NC(=O)Nc2ccno2)cc1 | inactive
Cc1ccc(S(=O)(=O)c2ccsc2NC(=O)c2ccccc2)cc1 | inactive
Cc1cc(N/N=C/c2cccc([N+](=O)[O-])c2)nc(-n2nc(C)cc2C)n1 | inactive
CC(C)(C)OC(=O)[C@H](Cc1ccccc1)NC(=O)c1nc[nH]c1C(=O)NC1CCN(C(=O)OC(C)(C)C)CC1 | inactive
CC1(C)CC(=O)/C(=N/Nc2ccc(Cl)cc2)CO1 | inactive
CN1CCN(c2ccc(NC(=O)c3cccc(OCc4ccccc4)c3)cc2)CC1 | inactive
CCCCOc1ccc(C(=O)Nc2ccc(N3CCN(C)CC3)cc2)cc1 | inactive

Compound | outcome
CCCn1cnc2c(SCc3ccccc3Cl)nc(N)nc21 | inactive
CCN(CC)CCCNC(=O)c1oc2ccc(S(=O)(=O)N3CC(C)CC(C)C3)cc2c1C (centres undefined) | inactive
O=C(NCCc1csc(-c2cccnc2)n1)c1ccccc1Br | inactive
Cc1ccccc1-c1n[nH]c(=S)n1/N=C/c1c(C)nn(-c2ccccc2)c1C | inactive
COc1ccccc1C1N(c2ccc(Cl)cc2)C(=O)C2CCCN21 (centres undefined) | inactive
CNc1nc(Cl)nc2c1ncn2-c1ccccc1 | inactive
Cc1cc(=O)[nH]c(N/N=C/c2ccc(OC(=O)c3cccnc3)cc2)n1 | inactive
O=S1(=O)CCC(NC(=S)SCCOc2ccccc2)C1 (centres undefined) | inactive
Nc1[nH]nc2nc(NCc3ccccc3)c3c(c12)CCN(Cc1ccccc1)C3 | inactive
Cc1ccc(N2C(=O)NC(=O)/C(=C\C=C\c3ccco3)C2=O)cc1 | inactive
CCc1ccc(N2C(=O)NC(=O)/C(=C\C=C\c3ccco3)C2=O)cc1 | inactive
Nc1nc(CN2CCN(c3ccccn3)CC2)nc(Nc2ccc(Cl)cc2)n1 | inactive
Cc1[nH]c(C)c(S(=O)(=O)N2CCN(c3cccc(C(F)(F)F)c3)CC2)c1C(=O)N1CCCCC1 | inactive
COc1ccccc1OCC(=O)Nc1nc2c(s1)CCCC2 | inactive
O=C1Nc2cc(C(=O)NCCCN3CCOCC3)ccc2S/C1=C/c1cccc(Cl)c1 | inactive
O=C(NCCCN1CCOCC1)c1ccc(/C=C2\Oc3ccccc3N(Cc3ccccc3F)C2=O)cc1 | inactive
COc1cc(NC(=S)N(C)C)c(OC)cc1Cl | inactive
COC(=O)c1cc(Cl)c(NC(=O)c2ccc(C(C)(C)C)cc2)cc1OC | inactive
CCc1ccc(-c2cc3c(=O)n(CC(=O)NCCCN4CCN(CC)CC4)nc(C)n3n2)cc1 | inactive
O=C(NC1CC1)C1=C[C@@H](C2CCCCC2)C[C@@H](OCc2ccc(CO)cc2)O1 | inactive
NC(=O)C1=C[C@H](C2CCCCC2)C[C@H](OCc2ccc(CO)cc2)O1 | inactive
Cc1cccc(NC(=O)C(C)Sc2nc3ccccc3c(=O)n2CCCN2CCOCC2)c1 (centres undefined) | inactive

Compound | outcome
CC(=O)C1C2c3ccccc3OC1(C)N=c1s/c(=C/c3cn(C)nc3C)c(=O)n12 (centres undefined) | inactive
O=C(NC1CCN(Cc2ccccc2)CC1)c1ccc(Oc2cc(Cl)cc(Cl)c2)o1 | inactive
c1ccc(COC(CN2CCCCCC2)CN2CCCCCC2)cc1 | inactive
O=C(c1ccc(-c2ccccc2)c(F)c1)C1CCCN(CCO)C1 (centres undefined) | inactive
COc1cc2c(cc1OC)C13CCN4CC5=CCOC(CC(=O)O)C(C5CC41)C3N2 (centres undefined) | inactive
Cc1c(-c2ccc(OCc3ccccc3)cc2)nc2ccccc2c1C(=O)O | inactive
C[C@@H]1CN([C@H](C)CO)C(=O)CCCn2nncc2CO[C@@H]1CN(C)C(=O)Nc1ccc(N2CCCCC2)cc1 | inactive
COc1cccc(/C=C/c2n[nH]c(=O)c(C#N)c2C)c1 | inactive
CC(C)CN(C(=O)COC(=O)/C=C/c1ccc(Cl)c(Cl)c1)c1c(N)n(Cc2ccccc2)c(=O)[nH]c1=O | inactive
O=C1C2C3C=CC(C4CC34)C2C(=O)N1CCCCN1CCN(c2ccc(F)cc2)CC1 (centres undefined) | inactive
Cc1ccc(NC(=O)c2ccc(CN3CCN(C)CC3)cc2)cc1Nc1nccc(-c2cccnc2)n1 | inactive
COc1ccc(-c2cc(-c3ccc(F)cc3)nc(N3CCN(C)CC3)n2)cc1 | inactive
COCC(C)n1c(SCc2cc(=O)n3cc(C)ccc3n2)nc2ccccc2c1=O (centres undefined) | inactive
Cc1ccc2oc(=O)c3cnn(CC(=O)Nc4ccccc4N4CCN(C)CC4)c3c2c1 | inactive
COc1cc(NC(=O)c2ccc(-c3cccc([N+](=O)[O-])c3)o2)ccc1NC(=O)C(C)C | inactive
Cc1cccc(NC(=O)CSc2nc3ccccc3nc2N2CCCC2)c1 | inactive
CC(=O)c1cccc(NC(=O)/C=C/c2ccc([N+](=O)[O-])s2)c1 | inactive
O=C1c2cccc3cc([N+](=O)[O-])cc(c23)C(=O)N1c1ccccc1O | inactive
COc1ccc(C(Nc2cccc([N+](=O)[O-])c2)P(=O)(OC(C)C)OC(C)C)cc1 (centres undefined) | inactive
CCCNC(=O)N1CCN(c2nc(C(C)C)c3c(c2C#N)CC(C)(C)OC3)CC1 | inactive
